From PubChem BioAssay AID485317 (Broad Institute, 2010) come the findings set out here.

Screen size: about 290,000 compounds; about 11,000 (3.8%) were called active. Shown is part of a subset that was picked to be rich in actives. Unmarked numbers belong to inactive results.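 How the source made its calls: active means mean replicate inhibition above about 79%, with every replicate also reaching it (limit read from the data); inconclusive means only one of the two criteria met; inactive means mean below limit and not every replicate reaching it.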

The target of this experiment is FAD-linked sulfhydryl oxidase ALR (Homo sapiens) (UniProt P55789). The experiment can be described thus: inhibitors of human ALR sulfhydryl oxidase, primary screen, biochemical, H2O2 detection, HRP-luminol luminescence, single point (AID 485317). The note with it: purified ALR, DTT oxidation, stronger effect = higher value, concentration not given here.
FAD-linked sulfhydryl oxidase ALR (Homo sapiens), sequence (P55789 whole entry, looked up): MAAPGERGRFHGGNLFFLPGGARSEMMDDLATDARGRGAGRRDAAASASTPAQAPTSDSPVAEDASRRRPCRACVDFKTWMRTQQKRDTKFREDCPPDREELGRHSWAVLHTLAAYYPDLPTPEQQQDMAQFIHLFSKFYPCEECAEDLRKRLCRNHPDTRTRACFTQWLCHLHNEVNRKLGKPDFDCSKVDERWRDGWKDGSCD
As usually defined, the inhibition is the drop in the measured response relative to a control, in per cent. Turning to `CCOc1ccc(NC(=O)COc2ccc(C(=O)N3CCC(C(N)=O)CC3)cc2OC)cc1`, the inhibition is -0.853%.

Turning to `O=C(O)c1n[nH]nc1-c1ccccc1`, the inhibition is -0.621%.

With `COc1ccc(C(=O)COC(=O)C(O)c2ccccc2)c(OC)c1` (stereo not given), the inhibition was -0.55%.

For `COc1ccccc1N(C)S(=O)(=O)c1ccc(Cl)c(C(=O)Nc2ccncc2)c1`, the inhibition was -13.7%.

Turning to `CC1O[C@@H](OC2C(O)C(C)O[C@H](OC(=O)[C@]34CCC(C)(C)C[C@H]3C3=CCC5[C@@]6(C)CC(O)C(O[C@@H]7OC(CO)C(O)[C@@H](O)[C@@H]7O)[C@@](C)(C(=O)O)C6CC[C@@]5(C)[C@]3(CO)CC4)C2O[C@H]2OC(C)[C@@H](O[C@@H]3OCC(O[C@@H]4OC(CO)C(O)[C@H](O)C4O)[C@@H](O)[C@@H]3O)[C@H](O)C2O)C(O)C(O)C1O` (stereo not given in full), the inhibition is 22.9%.

For `COc1ccc2sc(N(CCCN(C)C)C(=O)c3ccc(S(=O)(=O)N(C)C4CCCCC4)cc3)nc2c1`, the inhibition is -5.65%.

Take `CCCCN(C1CCS(=O)(=O)C1)S(=O)(=O)c1ccc(C(C)C)cc1` (stereo not given): the inhibition is -1.06%.

As to `O=C(NCCCN1CCCC1=O)c1ccc(S(=O)(=O)Nc2ccccc2)cc1`, the inhibition is -9.87%.

For `N#CC1(NC(=O)COC(=O)Cc2n[nH]c(=O)c3ccccc23)CCCCC1`, the inhibition was -18.6%.

On to `COC(=O)[C@@]12CCCN1[C@H](c1ccc(-c3ccc(F)cc3)c(OC)c1)[C@H]1C(=O)N(C)C(=O)[C@H]12`, for which the inhibition was -0.553%.

`COc1ccc2c(c1)cc1n2CCN=C1NN`: the inhibition is 97.6% (active).

`CCOc1ncccc1C(=O)OCC(=O)N1c2ccccc2CC1C` (stereo not given): the inhibition is 2.2%.

On to `CCOc1ccc(OCC(=O)OC(C)C(=O)NC2CCCCC2C)cc1` (stereo not given), for which the inhibition was -1.89%.

For the molecule `C/C(CC(=O)Nc1ccc(Cl)cc1)=N\NC(=O)C(=O)NCCO`, the inhibition is 96.1% (active).

Turning to `CC(=O)c1ccc(S(=O)(=O)Nc2ccc(-c3ccc4nncn4n3)cc2)cc1`, the inhibition was -13.1%.

Consider `C=CCC(NCCCO)c1cccc(OC)c1OC` (stereo not given), for which the inhibition is 99.7% (active).

For `COc1ccc(N/N=C2/CCCCC2=O)cc1`, the inhibition is 99.4% (active).

On to `O=C(NNc1cc(Cl)cc(Cl)c1)c1c(F)cccc1Cl`, for which the inhibition was 3.41%.

As for `Cn1c(SCC(=O)Nc2ccc(N3CCOCC3)cc2)nnc1C(F)(F)F`, the inhibition is 93.8% (active).

`O=C(c1ccc(Cl)nc1)N1CCN(S(=O)(=O)c2ccc3c(c2)OCCO3)CC1`: the inhibition was 0.752%.

As to `CCOC(=O)Cc1csc(NC(=O)CSc2nc(C)cc(=O)[nH]2)n1`, the inhibition is 98.7% (active).

As for `COc1cccc(/C=C/C(=O)OCC(=O)N2CCN(c3ccccc3)CC2)c1`, the inhibition was 27.8%.

For `Cc1ccc2nc(C)cc(N/N=C/c3ccc(F)cc3)c2c1`, the inhibition was 68.2%.

Take `CCOC(=O)CSc1nc(C)cc2c1C(=O)OC2`: the inhibition is -5.37%.

For the molecule `CCOc1ccc(CCNC(=O)COC(=O)C2CCN(c3ccc(C(F)(F)F)cn3)CC2)cc1OCC`, the inhibition is 0.148%.

With `CC(=O)Nc1ccc(-c2nc3ccccc3o2)cc1`, the inhibition was -1.09%.

For the molecule `CC1CCCCC1NC(=O)/C(C#N)=C/C=C/c1ccccc1[N+](=O)[O-]` (stereo not given), the inhibition was 97.6% (active).

Regarding `Fc1ccc(N2CCN(Cc3cnc(Oc4ccc(Br)cc4)s3)CC2)cc1`, the inhibition is 1.01%.

With `COCCCn1c(CCC(=O)O)ccc1-c1ccc(F)cc1`, the inhibition was 22.3%.

In the case of `Cc1nc2ccc(NC(=O)c3cccc(S(=O)(=O)N4CCOCC4)c3)cc2s1`, the inhibition is -4.99%.

In the case of `COc1ccc(C2=NN(C(=O)CSc3nnnn3C)C(c3ccco3)C2)cc1` (stereo not given), the inhibition is 3.36%.

Regarding `O=C(CCC(=O)c1ccccc1)NCc1cccc(C(F)(F)F)c1`, the inhibition was -5.12%.

On to `CC1CCN(C(=O)c2cccc(S(=O)(=O)N3CCCc4ccccc43)c2)CC1`, for which the inhibition is -15.4%.

Regarding `Cc1cc(C)c(-c2csc(NC(=O)CCCc3nc4ccccc4c(=O)[nH]3)n2)c(C)c1`, the inhibition is -7.67%.

With `COc1ccccc1NC(=O)C(C)OC(=O)c1ccc(-n2cnnn2)cc1` (stereo not given), the inhibition was 7.2%.

`CCOC(=O)C1CCCN(C(=O)CSc2nnc3nc(C)cc(C)n23)C1` (stereo not given): the inhibition was -0.482%.

As to `Cc1ccc(CNC(=O)c2ccc(CS(=O)Cc3cccc(Cl)c3)o2)cc1` (stereo not given), the inhibition is 92.3% (active).

Take `CCOC(=O)c1c(NC(=O)CCC(=O)NCc2ccco2)sc2c1CCCC2`: the inhibition is 3.61%.

`CN1C(=O)[C@H]2[C@@H](/C=C/c3ccccc3)N3C(=O)CN(Cc4ccc(-c5ccccc5)cc4)C(=O)[C@@]3(C)[C@H]2C1=O`: the inhibition is 3.57%.

Take `O=C(CC(n1cncn1)C(Cl)(Cl)Cl)c1ccc([N+](=O)[O-])cc1` (stereo not given): the inhibition was 9.46%.

Consider `CC(C)n1c(-c2cccs2)nc2ccccc21`, for which the inhibition was -15.2%.

For `Cc1cc(C)nc(S/C=C/C(=O)c2ccccc2)n1`, the inhibition was 18.2%.

For the molecule `CCc1ccc(NC(=O)CN2C(=O)CSC2=O)cc1`, the inhibition is 96% (active).

Take `CC(C)CN(C(=O)c1ccc2c(c1)OCO2)C1CCS(=O)(=O)C1` (stereo not given): the inhibition was 3.07%.

As for `O=C(N/C(=C\c1ccc(F)cc1)C(=O)N1CCCCCC1)c1ccccc1`, the inhibition was 39.9%.

As to `COc1cccc(NC(=O)CSc2nccn(-c3ccc4c(c3)OCCO4)c2=O)c1`, the inhibition was 98.6% (active).

For the molecule `O=c1c2ccccc2ccc2ccc(P(=O)(O)O)cc12`, the inhibition is -13.1%.

For the molecule `COC(=O)c1ccc(COc2ccc(/C=C/C(=O)c3ccc(OC)c(CSCC(=O)O)c3)cc2OC)cc1`, the inhibition was 99.4% (active).

With `COCCn1c(SCC(=O)N2CCCCCC2)nc2c(c1=O)SCC2`, the inhibition was -0.691%.

Regarding `CCCCn1c(N)c(N(CC(C)C)C(=O)CN(C)S(=O)(=O)c2ccc(F)cc2)c(=O)[nH]c1=O`, the inhibition was -15.2%.

Regarding `CCOC(=O)c1c(N)nn(C(=O)c2ccccc2)c1-c1ccccc1`, the inhibition was 3.16%.

For the molecule `COc1cc2cc(C(=O)N/N=C/c3cccc(OC)c3OC)[nH]c2cc1OC`, the inhibition was 15.9%.

As to `Cc1ccccc1NC(=O)Nc1ccccc1N1CCCCC1`, the inhibition was -4.73%.

Consider `NC(=O)c1c(NC(=O)CSc2nc(N)cc(=O)[nH]2)sc2c1CCCC2`, for which the inhibition is 36%.

As for `O=C(Nc1ccccc1C(=O)O)c1ccc(N2C(=O)C3CC=CCC3C2=O)cc1` (stereo not given), the inhibition is 2.58%.

In the case of `Cc1ccc(F)cc1NC(=O)CSCc1c(C)noc1C`, the inhibition is 9.91%.

In the case of `CC(C(=O)NC1CCS(=O)(=O)C1)N1C(=O)/C(=C/c2ccc(Cl)cc2)SC1=S` (stereo not given), the inhibition is 98.5% (active).

With `Cn1c(N)c(C(=O)COC(=O)c2cccc(S(=O)(=O)N3CCOCC3)c2)c(=O)n(C)c1=O`, the inhibition was -2.97%.

Turning to `NC(=O)CSc1nnc(NC(=O)c2ccc3ccccc3c2)s1`, the inhibition was -2.49%.

For the molecule `CCOC(=O)c1cc(C#N)c(N2CCCCC2)nc1-c1ccccc1`, the inhibition was 6.36%.

`CC(=O)C1=C(C)NC2=C(C(=O)CC(C)(C)C2)C1C` (stereo not given): the inhibition was -3.96%.

As for `C=Cn1c(C(=O)O)ccc1-c1ccc(OC)cc1`, the inhibition is 6.07%.

On to `Cc1cccc(N2C(=O)SC(N(CC(=O)O)c3cccc(C)c3)C2=O)c1` (stereo not given), for which the inhibition is 98.6% (active).

For `Cc1ccc(OCc2cc(C(=O)N(C)CCn3ccnc3C)no2)cc1C`, the inhibition is -0.532%.

With `Cc1cc(=O)[nH]c(N/N=C/c2c(C)nn(-c3ccccc3Cl)c2Cl)n1`, the inhibition is 24.5%.

On to `C/C(CC(=O)Nc1ccc(N(C)C)cc1)=N\NC(=O)c1ccccc1F`, for which the inhibition is 87.2% (active).

Turning to `COc1ccccc1C(=O)NCCC(=O)NN1C(=O)NC2(CCCCC2)C1=O`, the inhibition was -0.581%.

For `Cc1cccc(C(=O)N[C@H](C(=O)NCc2cccs2)C(C)C)c1`, the inhibition is 0.403%.

For `CC1C(=O)N2CCCc3cc(S(=O)(=O)NCc4ccc(F)cc4)cc1c32` (stereo not given), the inhibition is 2.55%.

Consider `O=C(CNS(=O)(=O)c1ccc2c(c1)OCCCO2)N1CCN(c2ccc(F)cc2)CC1`, for which the inhibition is 3.71%.

For `O=C(CN1CCN(c2ccccn2)CC1)Nc1ccc(Br)cc1`, the inhibition is -8.03%.

Turning to `CO/N=C(\C(=O)N[C@@H]1C(=O)N2C(C(=O)O)=C(COC(C)=O)CS[C@H]12)c1csc(N)n1` (stereo in doubt), the inhibition is -8.83%.

As for `O=C(Nc1ccc(C(=O)N2CCOCC2)cc1)Nc1cccc(C(F)(F)F)c1`, the inhibition is -2.29%.

On to `COc1cc(/C=N/NC(=O)CNC(=O)c2ccncc2)ccc1OC(C)=O`, for which the inhibition is 40.7%.

As to `O=C(CSc1n[nH]c(-c2cccnc2)n1)Nc1ccc(Cl)cc1`, the inhibition is 5.84%.

For `C=C(C)CNC(=S)/N=c1\scc(C)n1CC`, the inhibition was 18%.

On to `COC(=O)c1c(NC(=O)C2CC(C)=C(C)CC2C(=O)O)sc2c1CCCCC2` (stereo not given), for which the inhibition is 94.2% (active).

Regarding `O=C(COc1ccc2c3c(c(=O)oc2c1)CCCC3)NCC(O)c1ccccc1` (stereo not given), the inhibition was -0.0443%.

Regarding `CCn1nc(C(=O)NNC(=O)C2CSC3(C)CCC(=O)N23)c2ccccc2c1=O` (stereo not given), the inhibition was -0.847%.

Take `C[C@H](NC(=O)c1[nH]cnc1C(=O)Nc1nccs1)c1ccccc1`: the inhibition is -11.7%.

With `Cc1cccc(NC(=O)c2ccc(S(=O)(=O)N(C)c3ccccc3)cc2)n1`, the inhibition is -13.4%.

On to `O=C(CN1C(=O)CSc2ncccc21)N1CCOCC1`, for which the inhibition was -36.7%.

Take `COc1ccc(C(CNC(=O)c2ccc(S(=O)(=O)Nc3ccccc3C)cc2)N2CCOCC2)cc1` (stereo not given): the inhibition was 1.74%.

As to `COc1ccc(-c2ccc(CCC(=O)O)n2NC(=O)c2ccc(C(C)(C)C)cc2)cc1`, the inhibition is 98.4% (active).

Regarding `COc1ccc(-c2cc(C(=O)N/N=C/c3cccnc3)c3ccccc3n2)c(OC)c1`, the inhibition is 0.831%.

As for `CCOC(=O)CSc1ccccn1`, the inhibition was -2.85%.

Regarding `Cc1cc(C(=O)NNC(=O)c2ccccc2O)c(C)o1`, the inhibition is 1.52%.

For the molecule `CCc1noc(C)c1C(=O)Oc1ccc(N(C)S(=O)(=O)c2ccc(C)c(C)c2)cc1`, the inhibition was 22.1%.

`CCOc1ccc(NC(=O)CSc2nc3c(c(=O)n2-c2ccccc2OC)SCC3)cc1`: the inhibition was 93.4% (active).

For the molecule `O=C(CSc1nnc(Nc2ccccc2)s1)Nc1cccnc1Cl`, the inhibition is 4.27%.
